{
  "source": "PubChem BioAssay AID588413",
  "about": "(Sanford-Burnham Center for Chemical Genomics, 2011)",
  "note": "Out of some 340,000 compounds screened, about 2,500 (0.74%) were called active. This excerpt belongs to a sample that is enriched for actives. A number with no mark means an inactive call.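 The calls were made as follows: active = inhibition above about 55% (limit read from the data); inactive = the rest.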",
  "data": [
    {"test": "Gli-Sufu pathway antagonists, primary screen, luciferase luminescence, Sufu-KO-LIGHT cells, uHTS (AID 588413);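 also: 0% = DMSO-treated cells and 100% = wells with medium but no cells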", "settings": "Sufu-KO-LIGHT fibroblasts, Gli luciferase reporter luminescence; at 5 µM; stronger effect = higher value", "values": [
      {"smiles": "COC(C[C@@H](O)C[C@H](O)[C@H](C)OCc1ccccc1)OC", "inhibition": "7.28%"},
      {"smiles": "O=C(Cn1cc(C(=O)C2CC2)c2ccccc21)Nc1ccccc1Cl", "inhibition": "60.8% (active)"},
      {"smiles": "Cc1nnc(N/N=C/c2ccccn2)[nH]c1=O", "inhibition": "62.7% (active)"},
      {"smiles": "COc1ccc(-n2c(SCC(=O)Nc3ccc4c(c3)OCO4)nnc2C(C)N2CCCCC2)cc1", "note": "(centres undefined)", "inhibition": "7.4%"},
      {"smiles": "Cc1cc(C)n(-c2c(F)c(F)c(COC(=O)c3ccccc3)c(F)c2F)n1", "inhibition": "6.99%"},
      {"smiles": "Cc1cc(C(=O)CSc2nc(N)cc(=O)[nH]2)c(C)n1CCc1ccc(Cl)cc1", "inhibition": "0.27%"},
      {"smiles": "O=C(CN1C(=O)c2ccccc2S1(=O)=O)N1CCc2ccccc21", "inhibition": "64.8% (active)"},
      {"smiles": "COc1ccc(OC)c(/C=N/NC(=O)CSc2nnc(C)n2-c2ccccc2)c1", "inhibition": "-2.67%"},
      {"smiles": "CC1(C)CCSC(/C=C/c2ccccc2)=N1", "inhibition": "4.7%"},
      {"smiles": "CCC(C)Cn1c(O)cc2nn(-c3nc4ccccc4s3)c(=O)c-2c1C", "note": "(centres undefined)", "inhibition": "83.4% (active)"},
      {"smiles": "CCc1ccc(CNC(=O)C2CCCN(c3nc4ccccc4o3)C2)cc1", "note": "(centres undefined)", "inhibition": "5.09%"},
      {"smiles": "Cc1ccc(-c2nc3c(cnn3-c3ccccc3)c(=O)o2)cc1", "inhibition": "56.1% (active)"},
      {"smiles": "CCOC(=O)c1cnc(Nc2nc3ccccc3o2)nc1CSC(=S)N1CCCCC1", "inhibition": "57.2% (active)"},
      {"smiles": "CCOC(=O)C1(CCOC)CCN(Cc2cc3ccccc3s2)CC1", "inhibition": "-4.84%"},
      {"smiles": "CC(C)Oc1ccc(CN2CCC(n3nccc3NC(=O)c3cccnc3)CC2)cc1", "inhibition": "61.3% (active)"},
      {"smiles": "CCOc1ccccc1N1CN(Cc2ccccc2)CNC1=S", "inhibition": "-9.38%"},
      {"smiles": "COc1c(O)ccc2c1CN1CCc3cc4c(cc3C1C2)OCO4", "note": "(centres undefined)", "inhibition": "-25.1%"},
      {"smiles": "O=C(Nc1nc2ccc([N+](=O)[O-])cc2s1)c1ccc(S(=O)(=O)N2CCCc3ccccc32)cc1", "inhibition": "77.6% (active)"},
      {"smiles": "CCCCn1nc(C(=O)Nc2cccc(C(=O)NC3CC3)c2)c2ccccc2c1=O", "inhibition": "-0.59%"},
      {"smiles": "Cc1c(C(=O)NCC(c2ccco2)N2CCCC2)oc2ccc(Cl)cc12", "note": "(centres undefined)", "inhibition": "16.9%"},
      {"smiles": "O=c1ccn(Cc2ccccc2Cl)cc1", "inhibition": "17%"},
      {"smiles": "COc1ccc(C2C(C#N)=C(/N=C/N3CCOCC3)OC3=C2C(=O)CC(C)(C)C3)cc1OC", "note": "(centres undefined)", "inhibition": "1.58%"},
      {"smiles": "Cc1ccc(S(=O)(=O)N2CC(C)N(S(C)(=O)=O)C2)cc1", "note": "(centres undefined)", "inhibition": "-2.13%"},
      {"smiles": "Cc1ccc(F)c(NC(=O)CCc2ccccc2)c1", "inhibition": "-20.7%"},
      {"smiles": "CSc1ncccc1C(=O)NCc1ccccc1Cl", "inhibition": "-8.35%"},
      {"smiles": "CC(NC(=O)C1CCC(CNc2c(N3CCOCC3)c(=O)c2=O)CC1)c1ccccc1", "note": "(centres undefined)", "inhibition": "-5.64%"},
      {"smiles": "C/C(=N/Nc1nc(-c2ccccc2)c(CC(=O)O)s1)c1ccccc1", "inhibition": "-23%"},
      {"smiles": "CC(C)Nc1nnc(SCC(=O)/C=C2\\N(C)c3ccccc3C2(C)C)s1", "inhibition": "2.92%"},
      {"smiles": "CCOC(=O)C1CCCN(C(=O)C2CCN(S(=O)(=O)c3ccc(Cl)c(C(F)(F)F)c3)CC2)C1", "note": "(centres undefined)", "inhibition": "3.88%"},
      {"smiles": "COc1ccc(Cn2c(=O)cc(C)[nH]c2=S)cc1", "inhibition": "8.5%"},
      {"smiles": "CCCC1=Nc2cc(C(=O)NCc3ccco3)ccc2Sc2ccccc21", "inhibition": "65.9% (active)"},
      {"smiles": "FC(F)(F)c1cccc(N/N=C/c2ccccc2)c1", "inhibition": "2.85%"},
      {"smiles": "Cc1ccc2c(c1)N(CC(=O)NCCc1ccc(Cl)cc1)C(=O)c1cccnc1O2", "inhibition": "-9.76%"},
      {"smiles": "COc1ccc(-c2c(C#Cc3ccsc3)c3cc(-c4ccc(CN5CCOCC5)cc4)ccc3n2C)cc1", "inhibition": "9.39%"},
      {"smiles": "CC1CCCN(CC(O)COCc2ccccc2)C1", "note": "(centres undefined)", "inhibition": "12.2%"},
      {"smiles": "COc1cccc(C(=O)Nc2c3c(nn2-c2cccc(C)c2C)CS(=O)(=O)C3)c1OC", "inhibition": "5.94%"},
      {"smiles": "O=C(C[C@H]1C/C=C\\C[C@@H](NC(=O)OCC2c3ccccc3-c3ccccc32)C(=O)O[C@@H](c2ccccc2)CNC1=O)N[C@H](CO)Cc1ccccc1", "inhibition": "60.2% (active)"},
      {"smiles": "CC1(C)CC(=O)C=C(N2CCOCC2)C1", "inhibition": "-5.06%"},
      {"smiles": "Cc1cc(C)nc(N/N=C/c2c(CO)cnc(C)c2O)n1", "inhibition": "0.23%"},
      {"smiles": "CC(=O)c1cccc(NC(=O)c2cc(C)nn2-c2ccccc2)c1", "inhibition": "5.19%"},
      {"smiles": "O=C(NCCCNC(=O)NC1CCCCC1)NC1CCCCC1", "inhibition": "0.18%"},
      {"smiles": "C=CCn1c(Oc2ccc(C(=O)OC)cc2)nc2c1c(=O)n(C)c(=O)n2C", "inhibition": "1.23%"},
      {"smiles": "CC(C)CC(=O)NC(=S)NNC(=O)c1cccc([N+](=O)[O-])c1", "inhibition": "-4.7%"},
      {"smiles": "O=C(O)c1ccc(/C=C2\\SC(=S)N(NC(=O)c3ccc(Br)cc3)C2=O)cc1", "inhibition": "10%"},
      {"smiles": "COc1ccccc1CCNC(=O)C(=O)NCCC1CCCCN1S(=O)(=O)c1cccs1", "note": "(centres undefined)", "inhibition": "55.6% (active)"},
      {"smiles": "CCN(CC(=O)Nc1ccc(OC)cc1)C(=O)CSCc1ccc(C)cc1", "inhibition": "-9.04%"},
      {"smiles": "COc1cccc(NC(=S)NC(=O)c2c(Cl)c(C)nn2C)c1", "inhibition": "-24.8%"},
      {"smiles": "CSc1nsc(SC)c1NC(=O)OC1CCCCC1", "inhibition": "3.57%"},
      {"smiles": "CCN(CC)C(CNC(=O)CSc1nnnn1-c1cccc(F)c1)c1ccco1", "note": "(centres undefined)", "inhibition": "10%"},
      {"smiles": "CCCCNc1nc2c(c(=O)[nH]c(=O)n2C)n1CCOc1ccccc1", "inhibition": "-15.8%"},
      {"smiles": "O=C(NN=Cc1ccc([N+](=O)[O-])cc1)C1CC1", "inhibition": "-2.46%"},
      {"smiles": "COCCCNC(=S)N1CCCC(c2nc3cc(C)c(C)cc3[nH]2)C1", "note": "(centres undefined)", "inhibition": "15.7%"},
      {"smiles": "COc1cc(Cl)c(C)cc1NC(=O)CN1CCCCCC1", "inhibition": "40.6%"},
      {"smiles": "CCOC(=O)C1CN(S(=O)(=O)c2ccc(OC)cc2)c2cc(Cl)ccc2O1", "note": "(centres undefined)", "inhibition": "21.4%"},
      {"smiles": "CC1(C)CC(=O)c2c(n(S(=O)(=O)c3ccccc3)c3ccc(NS(=O)(=O)c4ccccc4)cc23)C1", "inhibition": "84.1% (active)"},
      {"smiles": "CN(C)C(=O)COC(=O)c1cccc(S(=O)(=O)N2CC3(C)CC2CC(C)(C)C3)c1", "note": "(centres undefined)", "inhibition": "0.32%"},
      {"smiles": "Cc1cccc(S(=O)(=O)N2CN(CC3CCCO3)c3nc4ccccc4nc32)c1", "note": "(centres undefined)", "inhibition": "31.4%"},
      {"smiles": "Cc1ccc(Cl)cc1-c1ccc(/C=N/n2cnnc2)o1", "inhibition": "20.2%"},
      {"smiles": "COc1cc(C(F)(F)F)c(C(=O)N(C)c2ccc(Cl)cc2)cn1", "inhibition": "0.82%"},
      {"smiles": "O=C1CSC(=O)N1CCOCCN1C(=O)CSC1=O", "inhibition": "-19.6%"},
      {"smiles": "Cc1ccc(N=Cc2c(O)n(-c3nccs3)c(=O)c3ccccc23)c(C)c1", "inhibition": "-4.34%"},
      {"smiles": "COc1ccc(C)cc1NC(=S)N1CCOCC1", "inhibition": "1.61%"},
      {"smiles": "O=C1C=C(c2cc(C(F)(F)F)cc(C(F)(F)F)c2)C[C@@H](c2ccc3c(c2)OCO3)C1", "inhibition": "6.64%"},
      {"smiles": "NC(=S)NN=C1CCCC(C(F)(F)F)C1", "note": "(centres undefined)", "inhibition": "4.43%"},
      {"smiles": "CCCCNC(=O)C1CCC(CNS(=O)(=O)c2ccc(NC(C)=O)cc2)CC1", "note": "(centres undefined)", "inhibition": "-6.13%"},
      {"smiles": "O=C(NCCOCc1ccc(Cl)cc1)c1ncn[nH]1", "inhibition": "84.5% (active)"},
      {"smiles": "Cc1cc(C(=O)CSc2nc(N)cc(=O)[nH]2)c(C)n1-c1cccc(F)c1", "inhibition": "56.6% (active)"},
      {"smiles": "Cc1ccc(S(=O)(=O)NCCC(c2ccccc2)c2ccccc2)cc1C(=O)O", "inhibition": "-19.2%"},
      {"smiles": "CCCCCCCCCCOC(=O)Cn1c(COc2ccc(C)cc2)[n+](C)c2ccccc21", "inhibition": "83.1% (active)"},
      {"smiles": "CC(C)Oc1ccc(C(=O)NC(C)(C)CO)cc1", "inhibition": "-9.97%"},
      {"smiles": "CC(C)=CCCC1(C)C=Cc2c(ccc3c2[nH]c2cc(O)c(C)cc23)O1", "note": "(centres undefined)", "inhibition": "-3.46%"},
      {"smiles": "COC(=O)CNC(=O)c1cc(-c2ccncc2)nc2ccccc12", "inhibition": "-8.23%"},
      {"smiles": "CCOc1ccc(C(=O)Nc2nccs2)cc1[N+](=O)[O-]", "inhibition": "-24.3%"},
      {"smiles": "CCN1CCC2(CCN(Cc3cn[nH]c3-c3ccc(OC)c(F)c3)C2)C1", "note": "(centres undefined)", "inhibition": "7.07%"},
      {"smiles": "O=C1Nc2ccc(Br)cc2/C1=N/N=C/C1=C(N2CCOCC2)C(=C\\c2ccccc2)/CC1", "inhibition": "20.5%"},
      {"smiles": "CN(C)CCCN(C(=O)c1ccc(S(=O)(=O)N2CCCCCC2)cc1)c1nc2ccc(Br)cc2s1", "inhibition": "42.7%"},
      {"smiles": "C/C(=N\\NC(=O)Cc1ccc(Cl)cc1)c1ccccn1", "inhibition": "88% (active)"},
      {"smiles": "CN1C(=O)CC(c2ccccc2)C1=O", "note": "(centres undefined)", "inhibition": "1.09%"},
      {"smiles": "COc1ccc(S(=O)(=O)NC(C)c2ccccc2)cc1C(=O)N1CCCCC1", "note": "(centres undefined)", "inhibition": "12.8%"},
      {"smiles": "CCN(Cc1cc2cc(C)ccc2[nH]c1=O)S(=O)(=O)c1ccccc1", "inhibition": "0.68%"},
      {"smiles": "O=[N+]([O-])c1ccc(C=NN=Cc2ccc([N+](=O)[O-])cc2)cc1", "inhibition": "-0.85%"},
      {"smiles": "CCOc1ccc(NC(=O)N(CC(C)C)CC(C)C)cc1", "inhibition": "-3.25%"},
      {"smiles": "CNS(=O)(=O)c1ccc(NC(=O)C2CC(=O)N(c3ccc(Cl)cc3)C2)cc1", "note": "(centres undefined)", "inhibition": "-4%"},
      {"smiles": "CCOC(=O)CN(C(=O)COc1nc(-c2ccccc2)cc(C)c1C#N)c1ccc(F)cc1", "inhibition": "5.59%"},
      {"smiles": "Cc1ccc(CN2CCN(c3ncccn3)CC2)c(C)c1", "inhibition": "1.86%"},
      {"smiles": "CO/N=C/c1cn(-c2ccc(Cl)cc2)nn1", "inhibition": "-5.6%"},
      {"smiles": "Cc1ccccc1C1=N/C(=C/c2cccnc2)C(=O)O1", "inhibition": "-7.01%"},
      {"smiles": "CCN(CC(=O)Nc1cc(Cl)ccc1C)C(=O)CSCc1ccccc1", "inhibition": "-4.34%"},
      {"smiles": "Cc1ccc(S(=O)(=O)NC(C)C(=O)Nc2ccccc2C(=O)N2CCCC2)cc1", "note": "(centres undefined)", "inhibition": "95% (active)"},
      {"smiles": "COCCN(Cc1ccccc1)C(=O)Cc1ccc(S(=O)(=O)N2CCOCC2)s1", "inhibition": "4.55%"},
      {"smiles": "COc1cc(C(=O)N2CCN(C3CCC(C)CC3)CC2)cc(OC)c1OC", "note": "(centres undefined)", "inhibition": "5.83%"},
      {"smiles": "O=C(Nc1ccnn1C1CCN(Cc2cccc(OCCO)c2)CC1)C1CCCC1", "inhibition": "10.8%"},
      {"smiles": "CC(C)(C)c1ccc(C(=O)NCc2ccco2)cc1", "inhibition": "-4.01%"},
      {"smiles": "CCN(CC)CCNC(=O)c1ccc(NC(=O)c2cc(-c3ccncc3)nc3ccccc23)cc1", "inhibition": "64.3% (active)"}
    ]}
  ]
}
